Assay outcomes from PubChem.
Rows were chosen to be rich in hits. Some 17% of all compounds tested hit in one or more screens of this group.
TDP1 cell CPT – growth inhibition of DT40 Tdp1-/-;hTDP1 cells with camptothecin (screen for TDP1 inhibitors); chicken DT40 Tdp1-/-;hTDP1 cells + 20 nM CPT, ATP luminescence, 48 h; 420,000 compounds, 12% hits; Potency, µM (highest dose often 46.2 µM), for inactives: at the highest dose activity change, negative = growth inhibition, usual class: inhibitors; note: % is set by controls: 0 for no effect and ±100 for the full control effect; nearly all actives have a fitted effect of over 55% in size
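Chicken DT40 Tdp1-/- cells stably complemented with human TDP1 were seeded at 400 cells/well in medium containing 20 nM camptothecin, exposed to pin-transferred compounds, and grown at 37 °C for at least 48 hr. Viability was read as ATP luminescence.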
TGFb inhibitor – inhibitors of TGF-b signaling; HepG2 CAGA-GFP TGF-b/SMAD3 reporter, GFP fluorescence, 18 h; TGF-beta stimulated, 500 pg/mL final; Potency, µM (series often up to 46.1 µM), for the others: at the top dose activity, negative = inhibition, usual class: inhibitors; 410,000 compounds, 1.2% hits; note: % is set by controls: 0 for no effect and ±100 for the full control effect; nearly all actives have a fitted effect of over 65% in size
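Cell-based qHTS in HEPG2 carrying a CAGA-GFP Smad reporter; compounds added before 500 pg/mL final TGF-beta, 18 h incubation at 37 degrees C, GFP fluorescence quantified per cell by imaging cytometry.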
ATXN2 expr inh – inhibitors of ATXN2 expression. HEK-293 ATXN2-luciferase reporter, luminescence, 24 h. Potency, µM (doses to about 57 µM), inactives show at the highest dose activity change, negative = inhibition, actives largely listed as inhibitors. 360,000 compounds, 0.72% hits. AID 1745845; note: % is set by controls: 0 for no effect and ±100 for the full control effect; nearly all actives have a fitted effect of over 55% in size
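qHTS (up to 57 uM final) was run with 24 h compound exposure of reporter cells at 37 °C. Each well was multiplexed: SteadyGlo luminescence measured ATXN2-luciferase expression after a fluorogenic Gly-Phe-AFC viability readout (25 uM final).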
DT40 TDP1 no CPT – qHTS for Inhibitors of human tyrosyl-DNA phosphodiesterase 1 (TDP1): qHTS in cells in absence of CPT; AID 686978, 2013; 420,000 compounds, 15% hits; DT40 Tdp1-/- hTDP1 cells, no CPT, ATP luminescence, 48 h; Potency, µM (top dose mostly 46.2 µM), inactives show top-dose activity change, negative = growth inhibition, usual class: inhibitors; note: % is set by controls: 0 for no effect and ±100 for the full control effect; nearly all actives have a fitted effect of over 55% in size
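Chicken DT40 Tdp1-/- cells complemented with human TDP1, screened without camptothecin (DMSO vehicle only), 400 cells/well. Compounds pin-transferred, cells incubated at 37 °C for at least 48 hr. Growth read as ATP-dependent luminescence (CellTiter-Glo, 30 min at RT).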
HepG2 viability – counter-screen for TGF-b inhibitors: cytotoxicity in HepG2 cells; HepG2 CAGA-GFP viability, ATP luminescence, 18 h; Potency, µM (titrated, usually from 46.1 µM), without a hit: top-dose activity change, negative = cytotoxicity, usual class: cytotoxic; 410,000 compounds, 0.76% hits; AID 588856
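CellTiter-Glo luminescence gave cytotoxicity after 18 hours at 37 degrees C. The cells were HepG2 CAGA-GFP in 1% FBS DMEM, stimulated with 500 pg/mL TGF-beta after compound addition. %Activity was normalised to no-cell wells (complete cell-killing) and DMSO (no toxicity), and curves were fitted and classified.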
S2 tox – viability counter-screen for ATXN expression inhibitors. S2 cells (HEK-293 line with an ATXN2-luciferase reporter) viability, CellTiter-Fluor protease fluorescence, 24 h. Potency, µM (titrated, usually from 56.7 µM), actives largely listed as cytotoxic. 400,000 compounds, 0.49% hits; note: nearly all actives have a fitted effect of over 40% in size
* hit, by the source's call; i = inactive; ? = inconclusive; . = not tested or not shown; [ ] = another dose, or the depositor's remark. Calls come from the whole dose curve; as a rule, active = well fitted curve in the direction sought with a large enough effect; inconclusive = small, poorly fitted or top-dose-only effect, or another doubt; inactive = no such curve, though single readings can be large; an effect the other way counts as inactive or inconclusive. Potency is the fitted concentration of half-maximal effect.

SMILES	TDP1 cell CPT	TGFb inhibitor	ATXN2 expr inh	DT40 TDP1 no CPT	HepG2 viability	S2 tox
CC(C)Oc1ccc(C(=O)OCC(=O)c2ccc[nH]2)cc1	3.4%	0.0%	45.6%	6.9%	-7.2%	i
Cc1cc(C)nc(NS(=O)(=O)c2ccc(NC(=O)COc3ccc(Cl)cc3C)cc2)n1	?	-7.7%	0.0%	18.4µM*	-14.3%	i
Cc1cc(C)c2c(c1)c1nnc(SCCN3CCOCC3)nc1n2C	-7.8%	-14.5%	.	8.2µM*	-18.0%	i
Cc1cc(C)n(CCNC(=O)CC2C(=O)NCCN2Cc2ccccc2C(F)(F)F)n1 (centres undefined)	11.4%	-0.1%	-2.2%	2.8%	-11.0%	?
CCOC(=O)c1ccc2c(c1)N(Cc1cccc(C(F)(F)F)c1)C(=O)c1ccccc1S2(=O)=O	?	-6.7%	10.9%	16.4µM*	1.3%	?
CN(Cc1ccco1)C(=O)c1ccc2c(c1)N(Cc1ccccc1F)C(=O)c1ccccc1S2	20.6µM*	-26.2%	.	?	-14.1%	.
O=C(COc1ccccc1Cl)OCc1cc(=O)n2nc(C3CC3)sc2n1	-23.1%	-0.8%	-0.5%	-13.6%	2.5%	i
Cc1ccc(-n2nc3c(N4CCC(C(=O)NCCc5ccco5)CC4)nnc(C)c3c2C)cc1	20.6µM*	?	-38.7%	?	-16.2%	i
COc1ccccc1Nc1nc(C)cc(C)n1	9.9%	-4.7%	-6.9%	-0.6%	-5.7%	i
CC(C)c1ccc(CNc2nc(-c3ccco3)nn2S(=O)(=O)c2ccccc2)cc1	23.1µM*	0.0%	8.0%	?	-15.5%	i
CC[n+]1c(/C=C/Nc2ccccc2)sc2ccccc21	5.8µM*	-14.6%	-25.7%	2.91µM*	-18.3%	i
COc1ccc(C(=O)C2CCN(C(=S)NCCc3ccc(OC)c(OC)c3)CC2)cc1	16.4µM*	?	?	11.6µM*	-27.6%	?
COc1ccccc1C1=NN(C(=O)c2ccccc2)C(c2ccc(Br)cc2)C1 (centres undefined)	-6.2%	4.0%	6.2%	-10.2%	4.8%	i
CCN(CC)S(=O)(=O)c1cccc(S(=O)(=O)c2cccc(S(=O)(=O)N(CC)CC)c2)c1	20.6µM*	-21.4%	-30.0%	18.4µM*	-34.7%	i
CCCCCn1c(=O)[nH]c2cc(C(=O)N3CCN(C(=O)OCC)CC3)ccc2c1=O	?	17.2%	-21.8%	?	-14.3%	i
CCOc1ccc(C(C)=O)cc1NC(=O)/C=C\C(=O)O	-1.1%	6.2%	17.3%	-14.4%	25.3%	i
COc1ccc(S(=O)(=O)n2nc(-c3ccco3)nc2NCc2ccc(N(C)C)cc2)cc1	?	-17.3%	11.8%	?	-31.5%	i
CCOC1=C2CN(S(=O)(=O)c3ccc(C)cc3)C(c3ccc(CC)cc3)CC2N(S(=O)(=O)c2ccc(C)cc2)C(c2ccc(CC)cc2)C1 (centres undefined)	3.66µM*	.	.	2.06µM*	.	.
CCN1C(=O)[C@@H]2[C@@H](c3ccc(-c4ccc(OC)cc4)cc3)N3CCC[C@@]3(C(=O)OC)[C@@H]2C1=O	?	5.9%	-5.9%	20.6µM*	1.4%	i
C[C@@H]1CN([C@@H](C)CO)C(=O)c2cc(N(C)C)ccc2O[C@@H]1CN(C)Cc1ccncc1	-10.4%	-10.4%	5.1%	-13.3%	0.7%	i
CCCCCCCCN1[C@@H](CC(=O)O)c2ccc(C(F)(F)F)cc2S1(=O)=O	?	?	0.9%	?	-32.8%	i
O=C(c1ccco1)N1CCN(S(=O)(=O)c2c(Cl)cccc2Cl)CC1	-24.2%	-9.8%	-17.9%	-25.3%	-0.2%	i
COc1ccc(OC)c(NC(=O)c2cc3c(=O)n4cccc(C)c4nc3n2C)c1	10.3µM*	-6.3%	.	9.2µM*	-15.6%	.
CCc1ccc(CNC(=O)Cc2ccc(NC(=O)N3CCSc4ncccc43)cc2)cc1	25.9µM*	0.0%	.	23.1µM*	-17.9%	.
CCOC(=O)c1cccc(NC(=O)CN2C(=O)CC(C)(C)Sc3ccccc32)c1	20.6µM*	-7.9%	-23.1%	?	-21.5%	28.2µM*
SMILES	TDP1 cell CPT	TGFb inhibitor	ATXN2 expr inh	DT40 TDP1 no CPT	HepG2 viability	S2 tox
O=C(NCCCN1CCCC1=O)C1CCN(S(=O)(=O)c2cccc(C(F)(F)F)c2)CC1	-15.8%	8.4%	-0.3%	-22.7%	-5.9%	i
CC(C)c1ccc(C2=CC(c3cccc(Cl)c3)n3ncnc3N2)cc1 (centres undefined)	?	-1.0%	12.1%	23.1µM*	-42.8%	.
CN1CCc2c(sc(NC(=O)c3ccc(S(=O)(=O)N4CCCC4)cc3)c2C(N)=O)C1	?	-12.8%	-27.0%	16.4µM*	-3.5%	i
OC(COc1ccc(Cl)cc1)CN1CCC(Cc2ccccc2)CC1 (centres undefined)	?	?	?	?	-42.1%	i
O=C(Nc1ccc(S(=O)(=O)N(Cc2ccccc2)c2ccccc2)cc1)c1ccc([N+](=O)[O-])cc1	2.91µM*	-4.6%	0.7%	?	-27.5%	i
COc1cc(CNc2cc(C)ccc2C)cc(OC)c1OC	?	3.7%	-3.6%	?	1.2%	i
COc1ccc(Cl)cc1NC(=O)CN1CCCCCC1	-5.4%	12.7%	.	-18.5%	-1.0%	i
Fc1ccc(-c2csc(NC(=S)Nc3ccccc3)n2)cc1	20.6µM*	-17.4%	-12.0%	?	-24.9%	i
Cc1oc2c(c1C(=O)Nc1ccccc1Br)C1=NCCN1C=N2	18.4µM*	?	-21.6%	20.6µM*	-6.7%	i
CNC(=O)c1c(NC(=O)Cc2coc3ccc(OC)cc23)sc2c1CCCC2	16.4µM*	13.1%	4.4%	20.6µM*	-17.1%	i
CC1(c2nnnn2Cc2ccccc2)CCC(=O)N1CCOc1ccccc1 (centres undefined)	?	.	-7.4%	?	.	i
Cc1ccc(S(=O)(=O)/C(=C/Cl)NC(=O)c2ccccc2)cc1	18.4µM*	?	10µM*	14.6µM*	-2.5%	?
Cc1cc(C(=O)OCC(=O)NCc2ccccc2Cl)c(C)o1	2.9%	0.0%	-8.6%	-4.6%	0.0%	i
Cn1c(=O)c2c(nc(N3CCOCC3)n2Cc2ccc(Br)cc2)n(C)c1=O	10.3µM*	-1.4%	9.9%	20.6µM*	-18.8%	i
COc1ccc(NC(=O)CN(C)C(=O)/C=C/c2ccc(S(=O)(=O)N3CCCCCC3)cc2)cc1	?	-28.2%	-0.8%	18.4µM*	-43.5%	i
